Out of some 640,000 compounds screened, about 9,300 (1.5%) were called active. The sample as a whole holds a higher share of actives than the screen did. A number with no mark means an inactive call. Rule as the data show it: active = inhibition above about 32%; inactive = the rest.
Assay: TEAD-YAP interaction inhibition, primary screen, TEAD-YAP interaction inhibitor project, luminescence, HEK-TIYL cells (AID 1259422);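 also: 0% = median of test compound wells and 100% = reference inhibitor wells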
Settings: TEAD-Gal4/YAP UAS-luciferase luminescence, at 9.12 µM, active compounds read high

SMILES	inhibition
COCCNC(=O)c1cc2nc(-c3cccs3)cc(C(F)(F)F)n2n1	8.1%
NC(=O)c1ccc(-c2nc(NC3CC3)c3ncn(C4CCCCC4)c3n2)cc1	18%
Oc1c(C(Nc2ccccn2)c2cccnc2)ccc2cccnc12 (configuration not stated)	14.9%
COCCNC(=O)c1ccc(Sc2ccc(OC)cc2)c([N+](=O)[O-])c1	-17%
CCN(CC)c1ccc2cc(-c3csc(-c4nc(-c5cc6ccc(N(CC)CC)cc6oc5=O)cs4)n3)c(=O)oc2c1	4.64%
Cn1ncc(Cl)c1-c1nc2ccccc2[nH]1	-8.92%
NC(=O)c1c(NC(=O)c2ccc(Br)o2)sc2c1CCCC2	3.19%
COc1ccc(CC(=O)Nc2ccc(-c3cn4c(C)csc4n3)cc2)cc1	-12.5%
O=[N+]([O-])c1ccccc1S(=O)(=O)Nc1cccc2cccnc12	32.8% (active)
CC(Oc1ccccc1)c1nc(-c2ccccn2)no1 (configuration not stated)	-32.3%
O=S(=O)(c1ccc2c(c1)OCCCO2)N1CCCc2ccccc21	63.8% (active)
COc1cccc(/C=C2\SC(=S)N(c3ccc(C(=O)O)c(O)c3)C2=O)c1OC	47.1% (active)
O=C(c1cc(-c2ccc(O)cc2)on1)N1CCOCC1	50.7% (active)
CCN1C/C(=C/c2ccc(NC(C)=O)cc2)C(=O)/C(=C/c2ccc(NC(C)=O)cc2)C1	77.6% (active)
O=C(NCc1ccc(Cl)cc1)N1CCN(Cc2nc(-c3ccco3)cs2)CC1	41.8% (active)
CCn1cc(C(=O)Nc2ccc(N3CCOCC3)cc2)c(=O)c2ccc(C)nc21	-7.7%
Cc1cccc(C)c1-n1c(N)c(C(=O)Nc2cccc(Cl)c2)sc1=S	-13.7%
Cc1ccc(C(=O)Nc2nccs2)cc1C	-7.57%
CC(C)(C)c1ccc(OCC(=O)Nc2ccccc2[N+](=O)[O-])cc1	2.77%
CC1=C/C(=N\S(=O)(=O)c2ccccc2)C=C(Br)C1=O	-6.31%
Cc1ccc2c(c1)C(=O)c1cc3ccccc3nc1-2	-59.4%

SMILES	inhibition
O=C(CC(=O)N1CCc2ccccc21)C(=O)CC(=O)N1CCc2ccccc21	8.39%
COc1ccc(-c2cc(C(=O)Nc3ccccc3)c3ccccc3n2)cc1	-2.31%
COc1cc(C(=O)NC(c2ccccc2Cl)c2cc([N+](=O)[O-])c3cccnc3c2O)cc(OC)c1OC (configuration not stated)	-0.41%
CCOC(=O)c1cnc2nc(NCc3cccc(OC)c3)[nH]n2c1=O	3.92%
C[C@@H]1CN(C(=O)C2CC23CCN(Cc2coc4ccccc4c2=O)CC3)C[C@H](C)O1 (some centres not stated)	-6.72%
COc1ccc(C)c(Cn2c(-c3nonc3N)nc3ccccc32)c1	53.5% (active)
Cc1cc(NCCCn2ccnc2)n2nc(C)c(-c3cccs3)c2n1	-74.5%
CCCCc1ccc(-c2nc(C=Nc3cc([N+](=O)[O-])ccc3C)c(O)o2)cc1	-9.75%
Cc1nn2c(NCc3ccncc3)c3c(nc2c1-c1ccccc1)CCC3	-22.7%
NC(=O)c1sc2nc(C34CC5CC(CC(C5)C3)C4)ccc2c1N	-1.93%
O=C(N/N=C/c1ccc(O)cc1)c1ccc(N2Cc3ccccc3C2)cc1	-17%
FC(F)(F)c1cccc(CNc2nc(Nc3ccc(N4CCOCC4)cc3)nc3c2ncn3-c2ccsc2)c1	-6.95%
COc1ccc(-c2nnc(SCC(=O)N(C)C)n2C)cc1	2.69%
CCOC(=O)N1CCN(S(=O)(=O)c2ccc(C(=O)Nc3ccc(F)cc3F)cc2)CC1	58.1% (active)
COc1ccc2cc(Br)ccc2c1CC(=O)N(C)C1CCN(C)CC1	-3.7%
COc1ccc(C)cc1S(=O)(=O)N1CCN(c2cc(-n3ccnc3C)ncn2)CC1	41.4% (active)
O=C(NNc1ccc([N+](=O)[O-])cc1[N+](=O)[O-])c1cc2ccccc2cc1O	8.71%
CCCCSc1nnc(NC(=O)C2CC2)s1	-17.5%
CC(C)n1c(C2COc3ccccc3O2)nc2ncc(-c3ccncc3)cc21 (configuration not stated)	33% (active)
CC(C(=O)N(C)c1ccccc1)N1C(=O)NC(c2ccccc2)(c2ccccc2)C1=O (configuration not stated)	6.96%
O=C(CSc1nc2ccccc2s1)NNC(=O)C1CCCO1 (configuration not stated)	1.6%

SMILES	inhibition
CN(c1ncnc2c1nc1n2CCCCC1)C1CCCCC1	-48%
CCC(C)c1ccccc1NC(=O)C(C)Cl (configuration not stated)	-3.45%
Cc1c(C(=O)N/N=C/c2cccc([N+](=O)[O-])c2)nnn1-c1nonc1N	-6.33%
O=C(CC1C(=O)N(c2ccc(F)cc2)C(=O)N1Cc1cccs1)Nc1ccc(F)cc1 (configuration not stated)	5.51%
CC[n+]1c(/C=C/c2ccc(N(C)C)cc2)oc2ccccc21	1.32%
Cc1ccccc1Nc1ncnc2nc[nH]c12	-0.78%
CCCC(=O)Nc1ccccc1C(=O)O	-0.09%
NC(=O)c1c(NC(=O)Cc2ccccc2)sc2c1CCCCC2	-7.09%
CNC(=O)c1ccccc1Nc1cc(NC(=O)Cc2ccc(F)c(F)c2)ncc1C(F)(F)F	65.4% (active)
COc1ccccc1N1CCN(Cc2cc(=O)c(OCc3ccc(Cl)cc3)co2)CC1	6.69%
O=C(COc1ccc(Cl)cc1)Nc1ncc(Cc2ccc(F)cc2)s1	5.3%
O=C(/C=C/c1ccc2c(c1)OCCO2)c1ccc(O)cc1	63.9% (active)
CC(=O)N1CCc2cc(S(=O)(=O)NCCC(=O)O)ccc21	0.75%
CC(=O)Nc1nc(C)c(-c2csc(Nc3ccc(C)cc3)n2)s1	1.48%
Cc1csc2nc(-c3ccc(NC(=O)COc4ccccc4)cc3)cn12	78.2% (active)
Clc1ccccc1-c1noc(-c2ccc(-c3ccccc3)cc2)n1	6.4%
COc1ccc(-c2nc3ccccc3n2Cc2ccccc2)cc1OC	-0.42%
CC(=O)Oc1cccc(C(=O)Nc2ccccc2Br)c1	14.5%
COc1c(C)cccc1C1=N/C(=C\c2cccc([N+](=O)[O-])c2)C(=O)O1	9.8%
CN(C)c1cc(C(=O)N2CCN(C(=O)C(C)(C)C)CC2)nc(N(C)C)n1	0.22%

Source: PubChem BioAssay AID1259422 (The Scripps Research Institute Molecular Screening Center, 2018)
